# Assay outcomes (PubChem BioAssay)
# KDM5B inh: blocks human KDM5B histone demethylase activity; AID 1347165; KDM5B demethylase, FDH-coupled NADH fluorescence (FDH is formaldehyde dehydrogenase); 2.6% of 220,000 active; Potency, µM (titrated, usually from 57.7 µM), actives largely listed as inhibitors; Q9UGL1; active = well fitted inhibition curve with a large enough effect; note: 0% is about no effect; nearly all actives have a fitted effect of over 70% in size
# Target sequence (Q9UGL1 whole entry, looked up): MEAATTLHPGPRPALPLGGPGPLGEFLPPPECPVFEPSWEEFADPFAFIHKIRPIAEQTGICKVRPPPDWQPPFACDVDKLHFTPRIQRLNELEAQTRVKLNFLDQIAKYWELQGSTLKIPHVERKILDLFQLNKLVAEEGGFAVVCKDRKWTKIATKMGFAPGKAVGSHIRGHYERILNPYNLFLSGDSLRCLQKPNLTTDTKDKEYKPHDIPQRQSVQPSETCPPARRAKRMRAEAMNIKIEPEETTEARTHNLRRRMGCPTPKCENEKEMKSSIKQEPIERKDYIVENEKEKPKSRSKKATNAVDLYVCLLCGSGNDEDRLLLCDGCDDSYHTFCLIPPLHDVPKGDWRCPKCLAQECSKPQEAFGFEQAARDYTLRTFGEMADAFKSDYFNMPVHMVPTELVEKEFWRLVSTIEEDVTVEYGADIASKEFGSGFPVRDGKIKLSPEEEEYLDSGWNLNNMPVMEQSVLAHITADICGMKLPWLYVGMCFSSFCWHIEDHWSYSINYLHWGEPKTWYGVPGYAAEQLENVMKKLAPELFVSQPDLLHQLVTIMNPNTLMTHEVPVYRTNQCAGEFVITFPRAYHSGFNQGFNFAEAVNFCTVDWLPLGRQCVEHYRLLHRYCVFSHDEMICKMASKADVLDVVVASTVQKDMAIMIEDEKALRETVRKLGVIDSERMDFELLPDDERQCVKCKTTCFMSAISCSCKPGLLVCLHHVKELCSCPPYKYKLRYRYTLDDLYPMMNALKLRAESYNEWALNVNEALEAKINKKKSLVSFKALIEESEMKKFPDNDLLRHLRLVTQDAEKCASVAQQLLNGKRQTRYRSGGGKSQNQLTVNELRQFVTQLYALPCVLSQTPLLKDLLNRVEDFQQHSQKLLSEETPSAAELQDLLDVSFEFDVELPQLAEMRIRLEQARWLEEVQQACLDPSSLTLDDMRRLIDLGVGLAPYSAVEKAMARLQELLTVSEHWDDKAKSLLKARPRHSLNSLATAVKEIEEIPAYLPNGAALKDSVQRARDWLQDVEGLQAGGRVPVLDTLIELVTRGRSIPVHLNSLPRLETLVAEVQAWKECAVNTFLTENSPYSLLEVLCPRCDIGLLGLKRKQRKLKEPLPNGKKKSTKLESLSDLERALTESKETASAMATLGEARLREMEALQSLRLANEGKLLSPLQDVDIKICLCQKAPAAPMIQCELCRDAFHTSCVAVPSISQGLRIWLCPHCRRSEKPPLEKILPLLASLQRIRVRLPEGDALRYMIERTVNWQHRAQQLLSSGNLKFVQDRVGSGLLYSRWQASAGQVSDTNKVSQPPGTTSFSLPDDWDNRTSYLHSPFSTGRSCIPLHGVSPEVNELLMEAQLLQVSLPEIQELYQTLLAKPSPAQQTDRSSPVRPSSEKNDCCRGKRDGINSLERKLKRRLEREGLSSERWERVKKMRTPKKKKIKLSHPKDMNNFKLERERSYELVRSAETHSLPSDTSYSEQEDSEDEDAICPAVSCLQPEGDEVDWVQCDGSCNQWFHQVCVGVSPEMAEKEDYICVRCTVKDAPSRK
#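 Coupled FDH/NAD⁺ fluorescence readout. KDM5BΔAP 200 nM final; compound titration, 10 min RT preincubation; substrate mix 12.5 µM H3K4me3, 25 µM 2-OG, 50 µM Fe(II), 100 µM ascorbate, 0.25 mM NAD⁺, 0.25 U/mL FDH; ΔRFU over 30 min.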
# Active calls of the source: *; i = inactive. The sample as a whole holds a higher share of hits than the screen did. Potency is the fitted concentration of half-maximal effect.
SMILES,KDM5B inh
Cc1cc(COc2ccc(C(=O)c3ccccc3)cc2)no1,i
O=C1CC2(CCN(Cc3ccc(C(F)(F)F)cc3)CC2)Oc2cc(Cl)ccc21,i
COc1ccc(NC(=O)c2cc(Cl)c(O)c(OC)c2)c(OC)c1,i
CC(=O)NC1(C)CCN(Cc2cnc(-c3ccccc3OCc3ccccc3)s2)CC1,40µM*
COCc1nc2nccc(-c3ccc(Br)s3)n2n1,i
CC(NC(=O)NC12CC3CC(CC(C3)C1)C2)c1ccc(Br)cc1 (centres undefined),i
CCOc1cc(CNCC(O)c2ccccc2)ccc1Oc1nnnn1-c1ccccc1 (centres undefined),i
CCCCCn1c(CCC(=O)O)nc2c1c(=O)[nH]c(=O)n2CCCC,i
Cc1ccc(OCC(=O)NCC2Cn3cccc3C(=O)N2C)cc1 (centres undefined),i
CN(Cc1cc(-c2cccs2)n[nH]1)C[C@@H]1CCCN2CCCC[C@H]12,i
Cc1nc2ncccn2c1C(=O)N[C@H]1CCOC[C@H]1C1CCOCC1,28µM*
CC[N+]1(CC=C(C)C)CCCCC1,i
O=C(OCC(=O)c1c[nH]c2ccccc12)c1cccs1,i
Cc1ccc(NC(=S)NCCO)cc1,i
CC(C)NC(=O)c1sc2ncccc2c1-n1cccc1,i
COCCNC(=O)N1CCc2nc(N(C)C)[nH]c(=O)c2CC1,i
N#Cc1cccc(-c2ccnc(N[C@H]3CO[C@H]4[C@@H]3OC[C@@H]4NC(=O)C3CCCCC3)n2)c1,35µM*
N#Cc1ccc(CCC(=O)c2cccs2)cc1,i
Cc1cc(CN2CCC(CO)(Cc3ccccc3Cl)CC2)cc(C)c1O,i
O=C(Nc1cccc(-c2nc3cc(Cl)ccc3o2)c1)c1cccc(F)c1,i
Cc1ccc(-c2noc(CNc3ccc(F)cc3C)n2)cc1,i
Cc1ccc(-n2c(SCC(=O)Nc3ccc4c(c3)OCCO4)nnc2N2CCOCC2)cc1,i
COc1ccc(OC)c(NC(=O)Cn2ccn3nc4c(c3c2=O)CCCCC4)c1,i
O=C(NCCc1ccccc1)N1CC(Oc2ccccc2-c2nc(-c3ccccc3)no2)C1,25µM*
CC(=O)NCc1ccc(-c2csc(Nc3cc(C)cc(C)c3)n2)o1,i
SMILES,KDM5B inh
CCc1sc(C(=O)N2CCCCC2C)cc1Br (centres undefined),i
COCCN(C)C[C@@H]1CN(C(=O)c2ccc(-c3ccc(C)o3)cc2)C[C@@H]1CO,i
O=C(NC1CC1)c1ccc2ccnn2c1,32µM*
COc1cc2c(cc1OC)C(C[C@H]1CN(S(=O)(=O)c3cccs3)CC[C@H]1CC(=O)O)=NCC2,28µM*
Cc1cc(NC(=O)c2nc3ccccc3nc2N2CCCCC2)ccc1Br,i
COc1ccc(NC(=O)C2(C)CCCc3cnc(Nc4cccnc4)nc32)cc1 (centres undefined),i
O=c1c2ccc(Cl)cc2ncn1Cc1ncc(-c2ccc(Cl)cc2)o1,i
O=C(NCc1nnc2ccc(-c3ccccc3)nn12)c1ccc(F)cc1,32µM*
CC(C)(C)c1nc(C(=O)N2CCCC2)n2ccccc12,112µM*
Cc1nc(CCC(=O)NCc2ccc3[nH]c(-c4ccccc4F)c(C)c3c2)n[nH]1,25µM*
CCN(CC)S(=O)(=O)c1ccc(-c2nc(C#N)c(N3CCCCCC3)o2)cc1,i
Cc1cccc(NC(=O)C2CCCN2/C=C/C(=O)C(F)(F)F)c1 (centres undefined),i
Cc1c(C(=O)OC(C)C#N)oc2ccc(Cl)cc12 (centres undefined),i
CO/N=C/c1ccc(OC)c(Cl)c1,i
Cc1ccc(CNc2ncccc2C#N)cc1,i
COc1ccc(C(C)NC(=O)c2cc(-c3ccccc3)cn2C)cc1OC (centres undefined),i
COc1ccccc1NC(=O)Cn1ccc2c(Cl)cccc21,i
COC(=O)N1CCC2(CC1)C(=NC1CCCCC1)NC(=O)N2c1cccnc1,i
COc1ccc(C(=O)Oc2ccccc2C)cc1Br,i
Cc1c(C(=O)OCc2ccc(C#N)cc2)oc2ccccc12,i
CCc1ccc2oc(C(=O)Nc3ccc(C)cc3C)cc(=O)c2c1,i
NC(=O)c1ccc(NC(=O)Cn2nc(-c3cccs3)c3ccccc3c2=O)cc1,i
COc1cc(-c2onc(C)c2C(=O)NCc2ccc(F)cc2F)cc(OC)c1OC,i
COc1ccc(CC(=O)N2CCc3nc(-c4ccc(Cl)cc4)nc(-c4ccccc4)c3C2)cc1,i
CNC(=O)CCn1ncc2cc(OCc3ccccc3-c3cncc(OC)c3)ccc21,i
SMILES,KDM5B inh
CNCCN1C(=O)CC[C@H]2CN(C(=O)COc3cccnc3)CC[C@H]21,i
Cc1ccccc1CC(=O)NCc1nnc2ccc(-c3ccccc3)nn12,32µM*
O=C(COc1ccc(-c2ccccc2)cc1Cl)OCC(=O)c1ccc[nH]1,i
CCCCn1c(=O)c2ccccc2n(CC(=O)N(C)c2cccc(C)c2)c1=O,i
Cc1[nH]cnc1CN1CCNc2cc(Nc3ccccc3)ncc2C1,i
O=C(CSc1ccc(Cl)cc1)N[C@@H]1COCC[C@@H]1OCC1CC1,i
COc1ccc(CN2CCN(CC(=O)Nc3ccccc3C(=O)NC3CCCC3)CC2)cc1,i
Cn1cc(CN2Cc3c(cc(N4CCOCC4)nc3-c3cccc(F)c3)C2=O)cn1,35µM*
O=C(Nc1ccc(-c2nnc3n2CCCC3)cc1)c1ccc(Cl)cc1,i
Cc1noc(-c2ccccc2Cl)c1C(=O)NCCCCc1ccccc1,i
CC(=O)Nc1ccc(I)c(C)n1,i
CN(C(=O)Cn1ccn2nc(-c3ccccc3)c(CO)c2c1=O)c1ccccc1,i
Cn1cc(-c2cnc(Nc3ccc(F)c(Cl)c3)c3c2CCO3)cn1,32µM*
CC1(C2CC2)NC(=O)N(CC(=O)Nc2cnc3ccccc3c2)C1=O (centres undefined),i
O=C(CN1CCN(c2ccccn2)CC1)Nc1cc(F)ccc1F,i
O=S(Cc1ccc(Cl)cc1)Cc1cccc(Cl)c1 (centres undefined),i
CC1=C/C(=N/NC(=S)Nc2cc(C)ccc2C)CC1,i
COc1cc(Cl)ccc1C(=O)N[C@@H]1CN(c2ccncn2)C[C@H]1CN(C)C,i
CCCc1noc(-c2ccn3c(CNC(=O)c4cc(Cl)ccc4F)nnc3c2)n1,i
O=C(NCc1ccc2c(c1)OCO2)c1nc(-c2ccc(Cl)cc2)c2cnccn12,28µM*
C/C(=N/Nc1ccc([N+](=O)[O-])cc1)c1ccncc1,i
CN1[C@@H](CCC(=O)N2CCN(c3ccccn3)CC2)CNC(=O)[C@@H]2[C@H]1CCN2Cc1ncc[nH]1,22µM*
CCOc1ccc2nc(NC(=O)c3nc(SCC)ncc3Cl)sc2c1,i
O=C(CCCc1nc2ccccc2s1)NC1CCCC1,i
COCCNc1ncc(-c2ccc(SC)cc2)c2c1OCC2,5µM*
O=C(NCc1nnc2ccc(-c3ccc(F)cc3)nn12)c1cccc(C(F)(F)F)c1,28µM*
Cc1ccc(OCc2nc3c4c(ncn3n2)OC2=C(C(=O)CCC2)C4c2ccco2)cc1 (centres undefined),i
